# Among all 48,000 compounds or so, about 13,000 (27%) showed an effect of 50% or more. This is one part of the list.
# Test system: Wolbachia pipientis
# Experiment: Anti-Wolbachia Cell-Based Screen
# Format: functional
# Set-up: scale not given: in the data most compounds retested in dose-response had high values
# Conditions: 5 µM
row,Structure (SMILES),Percent Effect [%]
1,CN(C)C[C@H]1C[C@@H]2CN(C(=O)c3ccno3)C[C@@H]2O1.O=C(O)C(F)(F)F,-9.995
2,O=C(O)C(F)(F)F.O=C(c1cnccn1)N1CCOCC2(CCN(C3CCOCC3)C2)C1 (stereo unspecified),8.846
3,COCCC(=O)N1CCN(CC(C)C)c2nc(C)ccc2C1.O=C(O)C(F)(F)F,6.482
4,CN(Cc1ccco1)C(=O)CN1CCCC(Cn2cncn2)C1 (stereo unspecified),5.962
5,Cc1cccc(N2CCC(N3CCC4(CN(C)C(=O)O4)C3)CC2)c1C (stereo unspecified),10.35
6,CCOC(=O)CC(C)Nc1nc(C(C)(C)C)nc2c1cnn2C (stereo unspecified),-7.754
7,Cc1ccsc1-c1nnc(SCC(=O)O)n1C(C)c1ccccc1 (stereo unspecified),-0.1706
8,COc1c(F)cc(-c2cn(CCn3c(C)cc(C)nc3=O)nn2)cc1Cl,-4.684
9,Cn1cc(N2C[C@@H]3CN(CC4CCOCC4)C[C@@H]3C2=O)cn1.O=C(O)C(F)(F)F,-5.316
10,Cn1cnc2c1CCN(Cc1csc(C3CCCC3)n1)C2,102.6
11,CCCC(C)C(=O)Nc1ccc(OC)nc1N1CCN(C(C)=O)CC1 (stereo unspecified),-14.17
12,CC(C)CCN1C2(CCN(C(=O)CN(C)C)C2)c2ccccc2S1(=O)=O.O=C(O)C(F)(F)F (stereo unspecified),95.71
13,CNc1cc(C2CCCN(C(=O)c3ccc(=O)[nH]n3)C2)ccn1 (stereo unspecified),169.1
14,O=C(NCC1(O)COCCN(Cc2cccc(O)c2)C1)c1ccccn1 (stereo unspecified),141
15,CC(=O)N1CCN(C(=O)CCc2cc(Br)cs2)CC1,-5.733
16,O=C(CNc1ccc(F)cc1OCC(F)(F)F)NCc1ccco1,-21.13
17,N#Cc1ccc(N2CCN(C(=O)c3cc(C4CC4)[nH]n3)CC2)c(F)c1,-1.136
18,Cc1cccc(CNC2CC(=O)N(CCc3cccc(Cl)c3)C2)n1 (stereo unspecified),115.9
19,C=C(C)COc1cccc(C(=O)N(C)C(C)c2c(C)n[nH]c2C)c1 (stereo unspecified),-12.59
20,Cc1ccc(-c2nc(CSCCC(=O)NC(N)=O)co2)cc1,98.78
21,CN1C(=O)[C@H]2CC[C@@H]1CN(C(=O)Nc1ccccc1C(F)(F)F)C2,-23.74
22,CN(Cc1n[nH]c(=O)n1Cc1ccccc1F)S(C)(=O)=O,-17.4
23,CCc1cccc(NS(=O)(=O)c2cc(C)c(C(=O)O)s2)c1,-4.966

row,Structure (SMILES),Percent Effect [%]
1,CCc1n[nH]c(C2CN(C(=O)c3cnc(C)cn3)CCO2)n1 (stereo unspecified),99.84
2,CCc1c(C)nc2ccccc2c1N1CCC(C(=O)NC)CC1,-7.875
3,COCCN(C)C(=O)c1cc2c(s1)CCN2C(=O)C1CC1,113.8
4,CN1CCC(Oc2ccc(NC(=O)c3ccccc3Br)cc2)CC1,-1.249
5,CC(C)Oc1cccc(C(=O)C2CCCN(C(=O)c3ccnn3C)C2)c1 (stereo unspecified),-5.247
6,CC(NC(=O)NCC(C)(C)O)c1ccc(-c2ccncc2)cc1 (stereo unspecified),-1.867
7,Nc1nccnc1C1CN(Cc2ccc(OCC(=O)O)cc2)CCO1 (stereo unspecified),171.8
8,CN(C)CCN1CCc2c(nnn2C)C1COCc1ccccc1.O=C(O)C(F)(F)F.O=C(O)C(F)(F)F (stereo unspecified),6.935
9,Cc1ocnc1C(=O)N1CCC(c2nccn2Cc2ccncc2)CC1,10.72
10,Cc1ccc(S(=O)(=O)Nc2ccc(N3CCOCC3)cn2)cc1,3.4
11,CCCC1c2cccn2CCN1C(=O)c1cc(CC)no1 (stereo unspecified),123.5
12,CCNC(=O)N1CCCCC1CCNS(C)(=O)=O (stereo unspecified),-13.96
13,CN(C)C(=O)N1C[C@@H]2CC[C@H](C1)N(Cc1nnc(-c3ccccc3)o1)C2,137.1
14,O=C(c1ccco1)N1C(CO)[C@]2(O)CC[C@H]1CC2 (stereo partly specified),85.33
15,COCCN1CCC(c2nc3ccccc3[nH]2)CC1,5.31
16,OCc1cc(C2CCCN2c2ncccn2)n[nH]1 (stereo unspecified),112
17,CN(C)C(=O)CN1CC[C@]2(CN(CC3CC3)C[C@H]2c2ccccc2)C1=O.O=C(O)C(F)(F)F,97.34
18,c1ccc(CCN2CCN(C3CCOC4(CCOCC4)C3)CC2)cc1 (stereo unspecified),96.21
19,Cc1ccc(C(C)NC(=O)Cc2c(C)nc3cc(=O)[nH]n3c2C)s1 (stereo unspecified),3.622
20,COc1cccc(COCC(=O)N2CCCC(N3CCCC3)CC2)c1 (stereo unspecified),-3.543
21,CCNS(=O)(=O)c1ccc2c(c1)c(=O)n(CC)c(=O)n2CC,90.08
22,O=C(CC1CCCO1)Nc1ccc2c(ccn2CCN2CCOCC2)c1 (stereo unspecified),-5.067
23,O=C(O)C(F)(F)F.O=C(O)C(F)(F)F.c1cc(CNCC2OCCc3cn(CC4CC4)nc32)cs1 (stereo unspecified),-9.045

row,Structure (SMILES),Percent Effect [%]
1,Cc1ccccc1CN1CC[C@@]2(O)CCN(C(=O)C3CCC3)C[C@H]2C1,-8.444
2,CCn1cc2c(n1)CN(Cc1ccc(F)cc1)CC2COCC1CC1.O=C(O)C(F)(F)F (stereo unspecified),-4.171
3,O=C([C@@H]1CCS(=O)(=O)[C@@H]2CN(c3ncccn3)C[C@@H]21)N1CCOCC1,104.7
4,NC(=O)C1CCN(C(=O)c2ccc(Cn3cc(Br)cn3)cc2)CC1,-10.39
5,Cc1cc(CN2CCN(C(=O)Nc3cccnc3)CC2)on1,-15.13
6,CN1CCN(Cc2cn3c(n2)CN(C(=O)N2CCOCC2)CC3)CC1.O=C(O)C(F)(F)F.O=C(O)C(F)(F)F,-14.48
7,CN(C)c1cccc(CNC(=O)Nc2cc(C#N)ccc2Cl)n1,19.69
8,CN(Cc1ccsc1)C(=O)CNC(=O)N1CCc2ccccc2C1,90.63
9,CC[C@H]1COCCN1C(=O)c1ccc(OC)c(N2CCOCC2)c1,7.42
10,Cc1nn(CC(C)C)c(N(C)C)c1CNCc1ccc(CO)c(F)c1,108.6
11,COc1ccc(NC(=O)C2OC(c3cccs3)=NN2C(C)=O)cc1OC (stereo unspecified),133.2
12,c1cc(CNCc2ccnc(N3CCCC3)c2)c2c(c1)OCCCO2,-11.45
13,CC1(C)CNC(=O)CN(C(=O)COc2ccccc2)C1,99.32
14,CC(=O)N1Cc2nccn2CC(CNC(=O)c2ccnnc2)C1 (stereo unspecified),-11.54
15,COc1ccc(C(C(=O)O)N2CCN(C3CCCC3)CC2)cc1C (stereo unspecified),19.06
16,CCn1ccnc1CN(C)c1cc(OC)ncn1,2.5
17,Cc1nccn1CCC1CCCCN1C(=O)c1ccc2[nH]nnc2c1 (stereo unspecified),-0.5329
18,CC1CCc2nc(O)c(C(=O)NCc3ccccn3)cc2C1 (stereo unspecified),0.7211
19,Cc1nn(C)c(N(C)C)c1CNC1CCOc2c(F)cccc21 (stereo unspecified),-12.9
20,COc1ccc(C(=O)N2CCN(c3cc(CCN)nc(C)n3)CC2)cc1,-1.227
21,Cc1ccc(Cc2cnc(NC(=O)C3CNC(=O)N3)s2)cc1F (stereo unspecified),1.212
22,CC(C)n1cc(S(=O)(=O)NCCc2nnc3ccccn23)cn1,-12.48
23,Cc1oncc1C(=O)N1CC[C@H]2[C@@H]1CCC(=O)N2CC1CC1,108

row,Structure (SMILES),Percent Effect [%]
1,CC(C(=O)N1CCCN(c2ncccc2C#N)CC1)n1ccnc1 (stereo unspecified),9.037
2,Cc1nc2cc(F)cc(C(=O)N3CCN(CC(C)O)CC3)c2nc1C (stereo unspecified),-10.08
3,CSCc1noc(-c2nc3c([nH]2)CCCNC3=O)n1,14.73
4,Cc1ccc2c(c1)C1(CCNCC1)CN2C(=O)C(C)C,-27.38
5,COc1cc(C)nc(N2CCN(C(=O)COCC(F)(F)F)CC2)n1,-18.67
6,CNC(=O)CS(=O)(=O)C1CCN(S(=O)(=O)c2c(F)cccc2F)CC1,3.089
7,CNc1nc(C)cc(NC2CCCN(C3Cc4ccccc4C3)C2)n1 (stereo unspecified),43.21
8,CN(C)C(=O)[C@@H]1CCO[C@@H]2CCN(CCc3ccccc3)C[C@@H]21.O=C(O)C(F)(F)F,0.9995
9,Cc1nccn1C1CCCN(C(=O)c2ccc3nncn3c2)C1 (stereo unspecified),98.97
10,Cc1nccc([C@@H]2C[C@@H]3CCN(S(C)(=O)=O)C[C@H]3O2)n1,-4.62
11,Cc1ccc(NC(=O)N2CCN(C(=O)CC3CCCC3)CC2)s1,-2.154
12,CCN1CCC(NC(=O)CN2CCc3c(ncn3C)C2)CC1,-0.1158
13,COCCNC(=O)c1ccc2c(=O)n3c(nc2c1)CCN(C)CC3,94.74
14,O=C(NC1CC1)c1ccnc(N2CCOC(c3ccc(Cl)c(Cl)c3)C2)c1 (stereo unspecified),-23.24
15,CSCC[C@@H](CO)Nc1ccc(-c2nc(-c3ccccc3F)no2)cn1,-8.084
16,COc1ccc(NC(=O)Nc2c(O)c3ccccc3oc2=O)cc1,106
17,Clc1cnccc1N1CCC(OC2CCOCC2)CC1,-17.26
18,COCCCN(C)C1CCCN(Cc2noc(C)n2)C1 (stereo unspecified),-3.028
19,CN(C)C[C@H]1OC[C@@H]2CCN(S(=O)(=O)c3cccs3)C[C@@H]21.O=C(O)C(F)(F)F,-5.421
20,CNc1ncc(CN(C)C(=O)CCc2cc3n(n2)CCCNC3)cn1,-7.945
21,CNC(=O)c1ccc(C2CN(C(=O)COC)CCO2)nc1 (stereo unspecified),-5.036
22,CN(C)C1CCN(C(=O)c2ccnn2-c2ccc3ccccn23)CC1.O=C(O)C(F)(F)F,64.37
23,CC(C)c1nccn1-c1nccnc1C1CCCN1Cc1cccnc1 (stereo unspecified),125.6

row,Structure (SMILES),Percent Effect [%]
1,CCN(CC)Cc1cc(C(=O)N2CCC3(CC2)NCCNC3=O)c(C)o1,-9.012
2,CCn1ccnc1C1CCN(Cc2c(F)cccc2F)CC1,1.845
3,COc1ccccc1C1(CNc2cc(C(=O)N(C)C)ccn2)CC1,-1.454
4,Cn1ccc2cc(C(=O)N3CCOCC3)ccc21,-3.73
5,COC(=O)c1ccc(N2CCN(CCN3CCOCC3)C(C)C2)cc1 (stereo unspecified),-3.012
6,CCC1CCCCN1S(=O)(=O)c1c(C)noc1C (stereo unspecified),-6.559
7,Cc1nc(CN2C[C@@H]3CN(C(=O)c4ccoc4C)C[C@@H]3C2)cs1,104.4
8,CN(Cc1cccnc1)[C@@H]1CN(C(=O)CC2CC2)[C@@H]2CCCO[C@H]12.O=C(O)C(F)(F)F.O=C(O)C(F)(F)F,108.9
9,O=C(Nc1ccc(F)c(Br)c1)N1CCCC1,7.891
10,O=C(Cc1csc(N2CCNC2=O)n1)NCC1(c2ccccc2)CC1,8.123
11,Cc1cccc(N2CCN(CC(=O)N3CCCC(N(C)C)CC3)CC2)c1 (stereo unspecified),-50.72
12,Cc1ccc(N2CC[C@@]3(O)CCN(S(C)(=O)=O)C[C@H]3C2)nn1,-14.46
13,COc1cccc(OCc2cc(C(=O)NC[C@@H]3CCCN3)n[nH]2)c1,-13.46
14,Cc1cccc(NC(=O)CNC(=O)c2ccccc2F)c1,-4.999
15,O=C(O)[C@@]12CN(c3cnccn3)C[C@@H]1CN(C1CCOCC1)C2,-13.72
16,COc1cnc(CN2CC(=O)N(c3ccc(C)cc3)CC2C)cc1O (stereo unspecified),8.35
17,CCc1cnc(CN(C)C(=O)Nc2cnc3c(c2)c(C)nn3C)s1,-8.075
18,Cc1ccc(NS(=O)(=O)CC2=NC(=O)n3cccc3C2=O)cc1,7.318
19,CCc1nc(C)c(CN2CCN(c3ncnc4c(C)csc34)CC2)[nH]1,6.188

# — ChEMBL document CHEMBL3988442, “University of Dundee, Small-Polar-MMV Screening Library” (2021)
